Results published in PubChem BioAssay AID624168 (Sanford-Burnham Center for Chemical Genomics, 2012).
In all, about 360,000 compounds went through this assay and about 800 (0.22%) were called active. This is one part of a sample in which actives are shown more often than they occur.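 How the source made its calls: active means activation of at least 8% versus controls, or a plate z-score of at least 8; inactive means the rest.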

assay: activators of alpha-DG glycosylation, primary screen, uHTS, Pro5-aDG cells, AlphaScreen (AID 624168); conditions: alpha-DG glycosylation AlphaScreen (IIH6), at 10 µM, stronger effect = higher value; 0% Pro5, 100% B10-LARGE cell signal unless noted;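 further: Pro5 are CHO cells carrying HIG-tagged alpha-DG that lacks glycosylation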

SMILES	activation
Cc1ccc(C2CN(C)CC2C(=O)c2ccc(F)cc2)cc1 (stereo not given)	0% [setting not given] (inactive)
Cc1nc2ccccn2c1P(=S)(N1CCCCC1)N1CCCCC1	-0.2% [setting not given] (inactive)
COC(=O)C1=C(c2ccc(F)cc2OCc2ccccc2)C[C@@H]2CC[C@H]1N2C(=O)NCc1ccc(Cl)cc1	0.6% (inactive)
CNCC(O)c1cc(F)c(OCc2ccccc2)c(OCc2ccccc2)c1F (stereo not given)	7.7% (active)
COc1cc(C(=O)N2Cc3ccc(Br)cc3-n3nncc3C2)cc(OC)c1OC	-0.2% (inactive)
